This note sets out measurements from ChEMBL document CHEMBL3988442, “University of Dundee, Small-Polar-MMV Screening Library” (2021).

Assay [1] has as its target Protein translocase subunit SecA (Escherichia coli (strain K12)) (UniProt P10408). As to the kind of experiment: Assay to Identify E. coli SecA ATPase Inhibitors. The arrangement: scale not given: direction of the effect not stated beside the values. The assay is classed as functional. As to conditions: 30 µM.
Assay [2] addresses T1, Ubiquitin-activating enzyme e1, putative (Leishmania donovani (strain BPK282A1)) (UniProt E9BSI1).
T1 sequence (whole entry): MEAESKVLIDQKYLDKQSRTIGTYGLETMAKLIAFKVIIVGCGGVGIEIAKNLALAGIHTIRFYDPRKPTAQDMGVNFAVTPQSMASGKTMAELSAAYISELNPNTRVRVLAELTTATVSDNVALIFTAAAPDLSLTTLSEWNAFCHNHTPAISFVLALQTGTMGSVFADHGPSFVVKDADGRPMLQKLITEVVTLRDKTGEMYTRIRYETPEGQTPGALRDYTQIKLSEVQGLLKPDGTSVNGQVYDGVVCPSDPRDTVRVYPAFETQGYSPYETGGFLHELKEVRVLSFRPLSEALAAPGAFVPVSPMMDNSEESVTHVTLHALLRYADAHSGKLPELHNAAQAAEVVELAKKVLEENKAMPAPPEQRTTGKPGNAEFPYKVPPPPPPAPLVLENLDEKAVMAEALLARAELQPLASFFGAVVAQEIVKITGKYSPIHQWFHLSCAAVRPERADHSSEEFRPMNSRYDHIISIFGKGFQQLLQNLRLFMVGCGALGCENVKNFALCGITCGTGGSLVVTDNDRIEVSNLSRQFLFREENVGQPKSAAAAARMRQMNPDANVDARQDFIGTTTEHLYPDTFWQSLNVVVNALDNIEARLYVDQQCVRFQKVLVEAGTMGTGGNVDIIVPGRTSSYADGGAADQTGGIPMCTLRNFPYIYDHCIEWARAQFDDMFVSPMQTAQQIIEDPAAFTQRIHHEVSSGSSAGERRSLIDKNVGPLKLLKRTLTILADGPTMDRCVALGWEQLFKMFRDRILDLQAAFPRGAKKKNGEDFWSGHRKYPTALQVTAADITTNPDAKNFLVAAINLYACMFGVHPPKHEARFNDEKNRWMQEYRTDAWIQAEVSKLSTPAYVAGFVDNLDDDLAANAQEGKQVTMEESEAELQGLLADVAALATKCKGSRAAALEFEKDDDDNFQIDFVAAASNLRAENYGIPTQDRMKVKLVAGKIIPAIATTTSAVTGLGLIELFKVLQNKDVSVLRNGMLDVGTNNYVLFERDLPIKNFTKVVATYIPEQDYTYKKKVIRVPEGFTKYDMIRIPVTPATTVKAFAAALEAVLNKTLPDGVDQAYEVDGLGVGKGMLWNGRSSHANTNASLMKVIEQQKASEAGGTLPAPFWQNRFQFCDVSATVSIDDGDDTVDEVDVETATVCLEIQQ
As to the kind of experiment: Leishmania donovani Ubiquitin Activating Enzyme (LdE1). As to conditions: 30 µM. In kind it is functional. The arrangement: scale not given: direction of the effect not stated beside the values.

For assay [3], the target named is AMP-activated protein kinase, AMPK (Homo sapiens) (UniProt P54646+O43741+P54619+Q9UGJ0+Q9Y478+Q13131+Q9UGI9). The assay can be described thus: AMP-dependent Kinase enzyme assay. An in vitro enzyme assay that detects ADP turnover that is directly proportional to AMPK activity. This uses naive AMPK that is activated during the assay with MK-8722. The assay is classed as functional. Details: scale not given: direction of the effect not stated beside the values. As to conditions: 30 µM.

For assay [4], the target named is Sialic acid-binding Ig-like lectin 9 (Homo sapiens) (UniProt Q9Y336). The assay can be described thus: Hs-Siglec9 ALPHAscreen SOP 20170721. The conditions noted are these: 10 µM. Details: scale not given: direction of the effect not stated beside the values.
Sequence of Sialic acid-binding Ig-like lectin 9 (Homo sapiens) (Q9Y336 whole entry): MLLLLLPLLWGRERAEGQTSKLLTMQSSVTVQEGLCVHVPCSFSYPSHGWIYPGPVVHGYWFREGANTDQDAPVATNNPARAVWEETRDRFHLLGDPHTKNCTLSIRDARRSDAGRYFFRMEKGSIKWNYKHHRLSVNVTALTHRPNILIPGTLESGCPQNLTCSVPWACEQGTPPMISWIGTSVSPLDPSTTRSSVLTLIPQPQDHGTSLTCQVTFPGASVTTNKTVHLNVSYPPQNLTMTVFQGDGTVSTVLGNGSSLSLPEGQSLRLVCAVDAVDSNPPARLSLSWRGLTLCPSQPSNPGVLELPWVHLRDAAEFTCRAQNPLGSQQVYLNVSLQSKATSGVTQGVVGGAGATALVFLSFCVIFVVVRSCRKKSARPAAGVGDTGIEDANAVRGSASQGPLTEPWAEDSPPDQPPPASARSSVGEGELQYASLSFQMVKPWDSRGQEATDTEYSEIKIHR
Assay [5] deals with Trypanosoma cruzi. As to the kind of experiment: Trypanosoma cruzi phosphomannomutase and mannose-1-phosphate guanylyltransferase assay. The arrangement: scale not given: direction of the effect not stated beside the values. The conditions noted are these: 10 µM. In kind it is functional.
Assay [6] concerns the target T2, Arginase-2, mitochondrial (Homo sapiens) (UniProt P78540).
T2 sequence (whole entry): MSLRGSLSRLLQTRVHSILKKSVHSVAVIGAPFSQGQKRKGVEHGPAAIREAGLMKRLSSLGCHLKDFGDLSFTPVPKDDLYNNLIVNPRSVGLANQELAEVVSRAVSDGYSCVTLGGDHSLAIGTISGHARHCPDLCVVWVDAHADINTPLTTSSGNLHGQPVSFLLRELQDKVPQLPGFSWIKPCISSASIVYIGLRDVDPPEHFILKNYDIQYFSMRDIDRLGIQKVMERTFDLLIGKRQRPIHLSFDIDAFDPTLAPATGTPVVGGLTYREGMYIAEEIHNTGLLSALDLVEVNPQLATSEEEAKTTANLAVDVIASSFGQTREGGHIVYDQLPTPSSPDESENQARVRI
The assay can be described thus: in vitro enzyme assay to detect the production of urea directly proportional to the activity of Arginase II. In kind it is functional. Details: scale not given: in the data most compounds retested in dose-response had high values.

The target of assay [7] is T3, Proteasome subunit beta (Trypanosoma cruzi) (UniProt O96673).
T3 sequence (whole entry): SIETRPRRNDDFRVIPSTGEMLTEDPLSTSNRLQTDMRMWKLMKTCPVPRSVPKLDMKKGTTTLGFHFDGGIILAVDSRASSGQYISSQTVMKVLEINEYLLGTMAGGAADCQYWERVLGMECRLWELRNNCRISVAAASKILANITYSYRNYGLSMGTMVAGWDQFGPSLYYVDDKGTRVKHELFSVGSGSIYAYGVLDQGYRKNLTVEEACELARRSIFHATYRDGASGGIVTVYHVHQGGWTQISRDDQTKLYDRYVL
The assay can be described thus: Trypanosoma cruzi proteasome chymotrypsin-like activity (TcProtChymo) assay. The conditions noted are these: 9.37 µM. The arrangement: scale not given: in the data most compounds retested in dose-response had high values. The assay is classed as functional.

The species entered for assay [8] is Homo sapiens. As to the kind of experiment: To identify inhibition of the IFN signalling (Jak-Stat) pathway via expression of an eGFP reporter gene under the control of an IFN-stimulated response element (ISRE) containing MxA promoter. In kind it is functional. Details: scale not given: direction of the effect not stated beside the values. As to conditions: 30 µM.

Assay [9] addresses T4, Tyrosyl-tRNA synthetase, putative (Trypanosoma cruzi (strain CL Brener)) (UniProt Q4DSP6).
T4 sequence (whole entry): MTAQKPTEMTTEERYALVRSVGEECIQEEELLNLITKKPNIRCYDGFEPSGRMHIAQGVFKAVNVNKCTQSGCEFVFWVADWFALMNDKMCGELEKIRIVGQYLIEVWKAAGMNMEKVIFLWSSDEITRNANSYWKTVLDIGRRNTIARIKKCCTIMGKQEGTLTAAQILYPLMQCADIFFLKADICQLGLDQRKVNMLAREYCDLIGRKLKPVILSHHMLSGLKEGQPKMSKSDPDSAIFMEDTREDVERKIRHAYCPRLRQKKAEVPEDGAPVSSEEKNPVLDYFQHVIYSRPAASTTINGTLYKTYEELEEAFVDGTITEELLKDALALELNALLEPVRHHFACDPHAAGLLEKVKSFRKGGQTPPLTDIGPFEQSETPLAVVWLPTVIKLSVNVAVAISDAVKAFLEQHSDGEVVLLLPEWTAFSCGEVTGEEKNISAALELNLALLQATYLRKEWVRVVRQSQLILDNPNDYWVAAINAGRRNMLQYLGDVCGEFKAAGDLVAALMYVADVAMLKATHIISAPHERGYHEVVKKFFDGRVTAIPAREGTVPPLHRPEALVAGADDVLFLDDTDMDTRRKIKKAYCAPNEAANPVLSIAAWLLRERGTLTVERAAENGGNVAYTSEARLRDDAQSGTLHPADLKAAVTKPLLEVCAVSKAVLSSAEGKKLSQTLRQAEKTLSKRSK
The assay can be described thus: Trypanosoma cruzi tyrosyl tRNA synthetase (TcYRS) _High Tyrosine SOP. In kind it is functional. Details: scale not given: in the data most compounds retested in dose-response had high values. As to conditions: 30 µM.

Assay [10] concerns the target T4, Tyrosyl-tRNA synthetase, putative (Trypanosoma cruzi (strain CL Brener)). The assay can be described thus: Trypanosoma cruzi tyrosyl tRNA synthetase (TcYRS) SOP. The assay is classed as functional. Details: scale not given: direction of the effect not stated beside the values. As to conditions: 30 µM.
Assay [11] has as its target Chromo domain-containing protein 1 (Saccharomyces cerevisiae (strain ATCC 204508 / S288c) (Baker's yeast)) (UniProt P32657). As to the kind of experiment: ScCHD-1 Enzyme Inhibition Assay. In kind it is functional. Details: scale not given: in the data most compounds retested in dose-response had high values. The conditions noted are these: 30 µM.
In assay [12] the target is T5, Methionyl-tRNA synthetase, putative (Leishmania donovani (strain BPK282A1)) (UniProt E9BF75).
T5 sequence (whole entry): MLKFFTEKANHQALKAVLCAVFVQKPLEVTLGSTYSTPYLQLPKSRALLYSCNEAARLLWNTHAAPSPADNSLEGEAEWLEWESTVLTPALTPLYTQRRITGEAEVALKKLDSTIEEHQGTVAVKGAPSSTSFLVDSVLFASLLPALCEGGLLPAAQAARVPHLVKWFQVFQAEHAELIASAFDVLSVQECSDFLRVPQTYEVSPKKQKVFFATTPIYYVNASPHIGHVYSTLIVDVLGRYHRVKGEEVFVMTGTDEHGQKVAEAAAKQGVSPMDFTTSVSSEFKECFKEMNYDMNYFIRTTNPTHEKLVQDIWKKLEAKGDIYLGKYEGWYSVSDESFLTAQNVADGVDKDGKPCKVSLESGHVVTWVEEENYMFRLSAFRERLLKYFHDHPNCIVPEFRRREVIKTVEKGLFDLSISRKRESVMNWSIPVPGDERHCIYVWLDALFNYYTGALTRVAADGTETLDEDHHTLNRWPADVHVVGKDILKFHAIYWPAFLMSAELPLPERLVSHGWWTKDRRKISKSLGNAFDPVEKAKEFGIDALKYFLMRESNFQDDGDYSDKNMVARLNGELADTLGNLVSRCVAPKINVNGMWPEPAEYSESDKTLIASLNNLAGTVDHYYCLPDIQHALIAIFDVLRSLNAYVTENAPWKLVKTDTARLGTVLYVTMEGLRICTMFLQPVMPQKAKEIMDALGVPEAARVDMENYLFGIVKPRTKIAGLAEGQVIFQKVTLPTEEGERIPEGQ
As to the kind of experiment: Leishmania donovani Methionine tRNA synthetase (LdMetRS):v7. Dose response assay. In kind it is functional. Details: conc 80 nM, time 150 minutes.

The structures appear in SMILES notation. For some of these results: Potency and affinity values are given separately. Bounds are passed on as bounds.

Sequence of Protein translocase subunit SecA (Escherichia coli (strain K12)) (P10408 whole entry): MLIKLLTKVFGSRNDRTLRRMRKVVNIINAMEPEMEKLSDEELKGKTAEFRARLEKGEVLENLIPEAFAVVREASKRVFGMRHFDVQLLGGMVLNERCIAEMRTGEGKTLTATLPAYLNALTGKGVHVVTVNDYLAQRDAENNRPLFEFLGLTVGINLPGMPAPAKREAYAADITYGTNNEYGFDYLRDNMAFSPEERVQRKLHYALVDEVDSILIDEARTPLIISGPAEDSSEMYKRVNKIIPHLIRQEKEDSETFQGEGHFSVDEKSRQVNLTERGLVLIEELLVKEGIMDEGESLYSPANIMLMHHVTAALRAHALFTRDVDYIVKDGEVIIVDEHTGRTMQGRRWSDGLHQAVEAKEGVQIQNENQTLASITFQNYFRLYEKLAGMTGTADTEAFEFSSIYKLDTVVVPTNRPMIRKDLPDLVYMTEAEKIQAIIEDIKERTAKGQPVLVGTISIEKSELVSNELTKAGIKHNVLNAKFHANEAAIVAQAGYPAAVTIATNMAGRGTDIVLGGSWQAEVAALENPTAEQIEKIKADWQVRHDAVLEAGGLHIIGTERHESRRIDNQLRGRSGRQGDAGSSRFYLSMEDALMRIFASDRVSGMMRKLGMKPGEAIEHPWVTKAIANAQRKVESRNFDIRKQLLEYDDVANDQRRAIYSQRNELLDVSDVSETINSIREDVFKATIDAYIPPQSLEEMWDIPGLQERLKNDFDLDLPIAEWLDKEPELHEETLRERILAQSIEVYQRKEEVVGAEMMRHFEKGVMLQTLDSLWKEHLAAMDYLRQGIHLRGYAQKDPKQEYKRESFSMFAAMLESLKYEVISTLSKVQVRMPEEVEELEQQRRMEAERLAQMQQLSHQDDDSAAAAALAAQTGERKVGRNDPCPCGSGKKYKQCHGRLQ
Sequence of Chromo domain-containing protein 1 (Saccharomyces cerevisiae (strain ATCC 204508 / S288c) (Baker's yeast)) (P32657 whole entry, the tested form may be a part): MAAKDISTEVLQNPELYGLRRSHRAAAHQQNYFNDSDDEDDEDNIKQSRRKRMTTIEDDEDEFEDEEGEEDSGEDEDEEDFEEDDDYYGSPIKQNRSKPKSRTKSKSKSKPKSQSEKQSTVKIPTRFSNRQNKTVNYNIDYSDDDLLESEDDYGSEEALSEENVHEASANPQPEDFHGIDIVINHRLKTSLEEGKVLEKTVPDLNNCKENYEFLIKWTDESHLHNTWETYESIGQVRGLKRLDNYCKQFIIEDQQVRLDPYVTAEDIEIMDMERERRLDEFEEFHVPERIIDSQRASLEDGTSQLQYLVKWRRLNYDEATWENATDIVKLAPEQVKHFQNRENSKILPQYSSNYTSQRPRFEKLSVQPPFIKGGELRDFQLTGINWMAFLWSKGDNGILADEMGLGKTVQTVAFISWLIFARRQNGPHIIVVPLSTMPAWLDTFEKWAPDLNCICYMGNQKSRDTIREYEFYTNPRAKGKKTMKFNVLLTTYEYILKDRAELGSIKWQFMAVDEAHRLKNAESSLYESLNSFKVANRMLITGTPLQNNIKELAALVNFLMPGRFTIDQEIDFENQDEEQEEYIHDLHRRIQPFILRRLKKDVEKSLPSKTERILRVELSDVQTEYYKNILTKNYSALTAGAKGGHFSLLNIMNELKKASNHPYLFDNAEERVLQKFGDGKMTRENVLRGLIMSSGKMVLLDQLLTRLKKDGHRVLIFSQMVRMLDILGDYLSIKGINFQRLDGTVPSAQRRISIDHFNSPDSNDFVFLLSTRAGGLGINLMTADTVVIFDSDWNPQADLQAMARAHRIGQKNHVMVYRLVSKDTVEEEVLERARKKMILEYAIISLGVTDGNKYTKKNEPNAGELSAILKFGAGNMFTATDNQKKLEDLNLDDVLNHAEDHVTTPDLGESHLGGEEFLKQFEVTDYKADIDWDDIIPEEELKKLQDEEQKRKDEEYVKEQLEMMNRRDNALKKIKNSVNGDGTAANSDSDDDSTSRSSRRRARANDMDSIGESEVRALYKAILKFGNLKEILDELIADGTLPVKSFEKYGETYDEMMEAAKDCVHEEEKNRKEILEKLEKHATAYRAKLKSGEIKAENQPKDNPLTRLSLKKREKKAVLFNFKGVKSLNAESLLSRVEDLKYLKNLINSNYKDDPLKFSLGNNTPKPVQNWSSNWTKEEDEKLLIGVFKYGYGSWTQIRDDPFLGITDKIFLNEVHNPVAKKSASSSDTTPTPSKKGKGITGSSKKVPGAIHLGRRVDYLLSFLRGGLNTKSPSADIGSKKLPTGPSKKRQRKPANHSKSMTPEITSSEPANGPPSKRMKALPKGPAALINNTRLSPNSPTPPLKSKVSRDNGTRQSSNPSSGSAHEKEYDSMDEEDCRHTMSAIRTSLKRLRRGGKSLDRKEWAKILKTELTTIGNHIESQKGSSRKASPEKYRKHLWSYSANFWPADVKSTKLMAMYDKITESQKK

Regarding `CN(Cc1ccccn1)C(=O)[C@]12COC[C@H]1CN(Cc1cnn(C)c1)C2`, the Percent Effect is -1.75% in [1]; 2.67% in assay [2]; 0.223% in assay [3]; 6.55% in assay [4]; 1.16% in [5]; 5.95% in assay [6] (30 µM). Moreover, the Percent Effect in [6] (33.3 µM) is -52.5%; in [7], 3.93%; in assay [8] it was -7.69%; in assay [9], 2.08%; in assay [10], 7.5%; in assay [11], -8.12%.

As to `Cc1nn(CCO)c(C)c1CNC1CCC(C)(C)c2ccccc21` (centres undefined), the Percent Effect in [1] was -3.92%; in assay [2], 8%; in assay [3], -5.82%; in [4], 14.7%; in assay [5], 7.3%; in assay [6] (30 µM), 2.7%. For the same compound, the Percent Effect in assay [6] (33.3 µM) is 9.38%; in assay [7] it was 9.42%; in assay [8] it was 23.6%; in [9], 1.64%; in assay [10], 13.6%; in assay [11], -6.8%.

Take `CN(C)C(=O)CNC(=O)c1cc(Br)c2c(c1)OCCO2`: the Percent Effect in assay [1] was -5.71%; in assay [2] it was 8%; in assay [3], -2.43%; in assay [4] it was 7.31%; in [5], 4.58%; in assay [6] (30 µM) it was 4.87%. For the same compound, the Percent Effect in [6] (33.3 µM) was 1.56%; in assay [7], 21.6%; in [8] it was -10.2%; in assay [9] it was 7.1%; in assay [10], 18.5%; in assay [11], -4.33%.

In the case of `Cc1cc(CNC(=O)N2CCN(c3ccccc3)CC2)no1`, the Percent Effect in assay [1] was -3.75%; in assay [2], 5.41%; in assay [3] it was 2.37%; in assay [4], 0.348%; in [5] it was 0%; in assay [6] (30 µM), 3.78%. Moreover, the Percent Effect in [6] (33.3 µM) is 4.17%; in [7], 10.6%; in assay [8] it was -2.92%; in [9] it was 9.9%; in assay [10] it was 3.66%; in [11], -1.36%.

Consider `Cc1c(C(=O)O)sc2nc(Cc3ccccc3)nc(N)c12`, for which the PXC50 in assay [12] (MAX_EFFECT 1.767676768) and in assay [12] (MAX_EFFECT 2.040816327) was < 4 throughout. For the same compound, the Percent Effect in assay [3] worked out at 4.73%.

On to `FC1(F)CCN(Cc2ccncc2)CC12CCN(Cc1ccccn1)C2` (centres undefined), for which the PXC50 in [12] (MAX_EFFECT 4.275534442) and in assay [12] (MAX_EFFECT 11.44366197) was < 4 each time. In addition, the Percent Effect is -7.03% in assay [1]; 0% in assay [2]; -0.894% in assay [3]; 2.49% in assay [4]; -5.96% in assay [5]; 0.319% in assay [6] (33.3 µM). Besides, the Percent Effect in assay [7] is 5.35%; in assay [8], 17.3%; in assay [9], -3.24%; in assay [10] it was -5.13%; in assay [11], -2.99%.
